Consider nine compounds from PubChem BioAssay.

Active and inactive are the calls of the source. Unless noted, how the calls were made is not given here.

The nature of experiment [1]: HepG2 liver cancer cell viability effects, profiling panel, resazurin fluorescence, 24 h, PK04 Diversity Set (AID 1172). The note with it: higher = more signal.
Experiment [2] is described as follows: basal S. cerevisiae growth modulation, no modifier, primary screen, OD600, strain BY4716, 24 h, basal condition (AID 1173). The note with it: OD600, 24 h, higher = more signal, called active from +8 up or from −8 down.
Experiment [3] in a line: MM1S myeloma cell viability, profiling panel, resazurin fluorescence, basal, 24 h, PK04 Diversity Set (AID 1174). The note with it: higher = more signal, called active from +8 up or from −8 down.
The target of experiment [4] is Dihydroorotate dehydrogenase (quinone), mitochondrial (Plasmodium falciparum (isolate 3D7)) (UniProt Q08210). Put plainly: PfDHODH enzyme inhibitors, primary screen, biochemical, C-terminal His tag, absorbance 600 nm (AID 1175).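 Further: recombinant parasite enzyme with a five histidine tag at its C terminus.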 Conditions: DCIP absorbance 600 nm, higher = more signal, called active from +8 up or from −8 down.
Experiment [5] in a line: P. aeruginosa biofilm formation inhibitors, primary screen, strain PAO1, LB-PBS medium, absorbance 600 nm (AID 1176). The note with it: P. aeruginosa PAO1 growth/biofilm, A600, 12 h; higher = more signal.
Experiment [6] can be described thus: S. cerevisiae RM11-1a growth modifiers, primary screen, strain RM11-1a, OD600, basal, 24 h (AID 1177).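 Further: cultures grown under basal conditions with no added stressor.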 Conditions: OD600, 24 h, higher = more signal, called active from +8 up or from −8 down.
A short description of experiment [7]: E. coli acrAB mutant growth effects, primary screen, E. coli filamentation inducers, strain DRC39, OD650, 24 h (AID 1178).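 Further: growth measured as culture turbidity by optical density at 650 nm.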 Conditions: higher = more signal, called active from +8 up or from −8 down.
A short description of experiment [8]: E. coli acrAB mutant growth effects, primary screen, E. coli filamentation inducers, strain DRC39, OD650, 48 h (AID 1179).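 Further: screen aims at cell division blockers that make cells filament.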 Conditions: E. coli DRC39 delta-acrAB growth, higher = more signal, called active from +8 up or from −8 down.
Experiment [9] can be described thus: RPMI8226 myeloma cell viability, profiling panel, resazurin fluorescence, basal, 24 h, PK04 Diversity Set (AID 1180).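 Further: RPMI8826 multiple myeloma cell line at 5000 cells per well.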 The note with it: higher = more signal. For orientation: The colour change of resazurin is a common sign of viable cells or microbes.
For experiment [10], the target named is E3 ubiquitin-protein ligase XIAP (Homo sapiens) (UniProt P98170). Briefly: XIAP binders, primary screen, biophysical, small-molecule microarray, fluorescence 635 nm (AID 1181).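 Further: score merges 667 nm emission and signal to noise over triplicate slides.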 The note with it: small-molecule microarray binding, higher = more signal.
Experiment [11] deals with XIP peptide (Xip251-270) binding. Put plainly: small-molecule binders of XIP peptide, primary screen, biochemical, small-molecule microarray, fluorescence 635/667 nm, 0.1 µg/mL protein (AID 1182). Conditions: fluorescent protein binding, 635 nm, higher = more signal, called active from +8 up or from −8 down.
The subject of experiment [12] is XIP peptide (Xip251-270). Put plainly: small-molecule binders of XIP peptide, primary screen, biochemical, small-molecule microarray, fluorescence 635/667 nm, 0.5 µg/mL protein (AID 1183). Conditions: small-molecule microarray binding, fluorescence 635 nm; higher = more signal.
A short description of experiment [13]: Plasmodium falciparum growth inhibition, primary screen, strain 3D7, DAPI fluorescence, 100 nL (AID 1184).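 Further: parasites grown inside human red blood cells in medium with human serum.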 The note with it: P. falciparum 3D7 growth, 3 d, higher = more signal.
Experiment [14] addresses Homeobox protein Hox-A13 (Mus musculus) (UniProt Q62424). Briefly: inhibitors of HoxA13-DNA binding, primary screen, biochemical, fluorescence polarization, labeled oligonucleotide (AID 1185). The note with it: 15 min, higher = more signal, called active from +8 up or from −8 down. (In general: In fluorescence polarisation assays a small probe gives low polarisation when free and higher when bound to something large.)

The nature of experiment [15]: inhibitors of hydroxyurea-induced Chk1 phosphorylation, primary screen, imaging, HeLa, phospho-Chk1 antibody, percent positive cells (AID 1186). Conditions: hydroxyurea-induced phospho-Chk1 immunofluorescence imaging, higher = more signal.
Experiment [16] is described as follows: inhibitors of hydroxyurea-induced Chk1 phosphorylation, primary screen, imaging, HeLa, phospho-Chk1 nuclear intensity (AID 1187). Conditions: hydroxyurea-induced phospho-Chk1 immunofluorescence imaging, higher = more signal.

Homeobox protein Hox-A13 (Mus musculus), sequence (Q62424 whole entry, looked up): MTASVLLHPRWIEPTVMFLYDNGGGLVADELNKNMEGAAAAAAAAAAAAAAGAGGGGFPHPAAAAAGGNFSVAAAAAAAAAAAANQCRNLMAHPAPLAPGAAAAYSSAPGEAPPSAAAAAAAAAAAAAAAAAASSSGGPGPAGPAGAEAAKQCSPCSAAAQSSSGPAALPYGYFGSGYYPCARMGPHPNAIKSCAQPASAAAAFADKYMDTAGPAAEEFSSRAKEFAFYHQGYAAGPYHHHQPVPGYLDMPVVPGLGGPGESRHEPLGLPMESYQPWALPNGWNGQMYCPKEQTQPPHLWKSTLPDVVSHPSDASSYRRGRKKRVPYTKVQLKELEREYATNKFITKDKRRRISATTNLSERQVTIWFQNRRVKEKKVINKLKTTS
E3 ubiquitin-protein ligase XIAP (Homo sapiens), sequence (P98170 whole entry, looked up): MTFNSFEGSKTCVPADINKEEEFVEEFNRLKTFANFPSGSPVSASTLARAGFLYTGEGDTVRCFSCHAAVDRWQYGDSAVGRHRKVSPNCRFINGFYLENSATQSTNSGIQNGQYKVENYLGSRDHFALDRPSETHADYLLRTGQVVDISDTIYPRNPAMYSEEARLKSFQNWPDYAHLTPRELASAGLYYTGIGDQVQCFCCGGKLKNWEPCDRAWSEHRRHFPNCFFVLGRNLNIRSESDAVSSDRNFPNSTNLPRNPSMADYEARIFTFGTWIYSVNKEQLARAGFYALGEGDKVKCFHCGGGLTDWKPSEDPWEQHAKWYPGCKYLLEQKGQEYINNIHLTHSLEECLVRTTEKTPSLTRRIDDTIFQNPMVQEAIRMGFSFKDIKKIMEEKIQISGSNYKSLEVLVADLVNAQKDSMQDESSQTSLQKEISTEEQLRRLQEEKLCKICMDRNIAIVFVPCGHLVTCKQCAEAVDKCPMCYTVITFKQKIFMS
Dihydroorotate dehydrogenase (quinone), mitochondrial (Plasmodium falciparum (isolate 3D7)), sequence (Q08210 whole entry, looked up): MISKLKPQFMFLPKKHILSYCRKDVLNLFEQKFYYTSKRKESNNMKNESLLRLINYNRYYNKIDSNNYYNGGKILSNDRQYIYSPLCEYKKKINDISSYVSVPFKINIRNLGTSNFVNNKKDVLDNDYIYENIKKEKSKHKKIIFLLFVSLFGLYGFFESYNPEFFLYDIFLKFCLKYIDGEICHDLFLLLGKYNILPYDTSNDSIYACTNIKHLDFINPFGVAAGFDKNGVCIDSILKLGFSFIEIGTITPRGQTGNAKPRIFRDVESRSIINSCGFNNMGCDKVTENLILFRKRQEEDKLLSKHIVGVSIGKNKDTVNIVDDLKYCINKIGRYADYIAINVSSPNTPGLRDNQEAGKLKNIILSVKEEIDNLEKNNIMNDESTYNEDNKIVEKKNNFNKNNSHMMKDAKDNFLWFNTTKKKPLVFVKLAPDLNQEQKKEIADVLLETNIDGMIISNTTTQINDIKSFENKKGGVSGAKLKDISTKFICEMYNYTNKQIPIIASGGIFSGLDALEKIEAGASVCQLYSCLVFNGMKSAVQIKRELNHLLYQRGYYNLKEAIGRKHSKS

Take `C=C(CCCC)/C(=C/C[C@H](OC(C)=O)c1cccc(OCCO)c1)c1cnc2ccccc2c1`: the z-score in experiment [1] was 0.209; in [2] it was 1.13 (inactive); in [3], -0.117 (inactive); in [5], -0.693 (inactive); in [6], 1.75 (inactive); in [7], 0.5 (inactive). Besides, the z-score was 0.211 (inactive) in experiment [8]; 0.814 in experiment [9]; -2.57 in [13]; -4.01 (inactive) in experiment [14]; -0.549 (inactive) in [15]; -0.761 (inactive) in [16]. Further, the composite z-score in [4] was -3.15 (inactive); in experiment [10], -0.0448; in [11], -0.0697 (inactive); in experiment [12], 0.0014.

With `C=CC[C@]1(C(=O)NCC(O)CO)COC(c2ccc(OCCCO)cc2)=N1` (some centres undefined), the z-score in experiment [1] is -0.25; in [2], 0.369 (inactive); in experiment [3] it was -0.772 (inactive); in [5] it was 2.29 (inactive); in experiment [6], 1.33 (inactive); in experiment [7], -0.34 (inactive). The z-score was -0.471 (inactive) in [8]; -0.412 in [9]; 0.343 in experiment [13]; -4.55 (inactive) in experiment [14]; 0.0293 (inactive) in experiment [15]; -0.553 (inactive) in experiment [16]. The composite z-score is 0.233 (inactive) in [4], -0.266 in experiment [10], -0.933 (inactive) in experiment [11] and -1.45 in experiment [12].

For `COCCOC(=O)N1C(=O)[C@@]2(c3cc(C#CCNC(N)=O)ccc31)[C@H](C(=O)Nc1nc3ccccc3s1)[C@H]1C(=O)O[C@H](c3ccccc3)[C@H](c3ccccc3)N1[C@@H]2c1ccccc1OCCO`, the z-score is 0.0277 in [1]; 0.21 (inactive) in [2]; -0.482 (inactive) in [3]; 3.44 (inactive) in [5]; 2.32 (inactive) in [6]; 0.405 (inactive) in experiment [7]. For the same compound, the z-score was 1.14 (inactive) in experiment [8]; -1.01 in experiment [9]; -1.78 in experiment [13]; 2.01 (inactive) in [14]; -0.339 (inactive) in experiment [15]; -0.644 (inactive) in [16]. Further, the composite z-score in experiment [4] is -0.845 (inactive); in experiment [10], -0.155; in [11], 0.278 (inactive); in experiment [12], 0.634.

In the case of `COCC(=C=CC[C@H](O)c1ccccc1OCCO)C[C@H](O)COCc1ccccc1`, the z-score in experiment [1] is 0.0129; in [2] it was -2.91 (inactive); in experiment [3] it was 0.442 (inactive); in [5] it was -0.566 (inactive); in [6] it was -0.482 (inactive); in [7], -0.348 (inactive). Besides, the z-score in experiment [8] was -0.456 (inactive); in experiment [9], 0.623; in [13] it was -1.77; in experiment [14], -4.37 (inactive); in experiment [15] it was 0.141 (inactive); in experiment [16], 0.058 (inactive). The composite z-score in experiment [4] is -2.21 (inactive); in [10], 0.151; in experiment [11], 0.195 (inactive); in experiment [12], 0.148.

Regarding `C=CCC(OC(C)=O)[C@@H]1[C@@H](N(Cc2cc3ccccc3o2)C(=O)c2cccc3ccccc23)c2cc(OCCCO)ccc2N1C(=O)c1ccc2ccccc2n1` (some centres undefined), the z-score is -1.01 in experiment [1]; -0.711 (inactive) in experiment [2]; -0.367 (inactive) in [3]; 0.256 (inactive) in experiment [5]; 0.202 (inactive) in experiment [6]; 0.935 (inactive) in [7]. In addition, the z-score in experiment [8] was 0.207 (inactive); in experiment [9], -0.544; in experiment [13], -1.99; in experiment [14], -1.2 (inactive); in experiment [15] it was -0.0897 (inactive); in experiment [16] it was 0.0983 (inactive). The composite z-score is 0.364 (inactive) in experiment [4], -0.393 in [10], -0.667 (inactive) in experiment [11] and 0.202 in experiment [12].

Consider `O=C1C2C=CC(C(O)c3ccc([N+](=O)[O-])cc3)N(Nc3ccccc3F)C2C(=O)N1c1ccccc1` (centres undefined), for which the z-score in [1] is -0.54; in experiment [2], -1.45 (inactive); in [3] it was -0.348 (inactive); in experiment [5], 1.19 (inactive); in experiment [6], 0.646 (inactive); in [7], -0.892 (inactive). The z-score was -0.591 (inactive) in [8]; -0.608 in [9]; -0.111 in experiment [13]; -3.41 (inactive) in experiment [14]; 0.8 (inactive) in [15]; -0.314 (inactive) in experiment [16]. In addition, the composite z-score was 0.15 (inactive) in experiment [4], 0.0049 in experiment [10], 0.946 (inactive) in experiment [11] and 0.679 in experiment [12].

Consider `Cc1ccc(S[C@]2(C(=O)NCCCN(C)C)CC(=O)N(Cc3ccccc3C(F)(F)F)[C@@H]2c2ccc(CO)cc2I)cc1`, for which the z-score in [1] is 0.0689; in experiment [2], -4.57 (inactive); in experiment [3], -3.16 (inactive); in [5] it was -0.0065 (inactive); in [6], -1.55 (inactive); in experiment [7], -0.108 (inactive). The z-score was -0.65 (inactive) in experiment [8]; -1.42 in experiment [9]; 0.306 in [13]; -2.71 (inactive) in [14]; 0.0909 (inactive) in [15]; 0.675 (inactive) in experiment [16]. Besides, the composite z-score in [4] was -0.168 (inactive); in experiment [10], 0.191; in [11], 0.223 (inactive); in [12] it was 0.82.

In the case of `N#Cc1ccc(C(O)C2C=CC3C(=O)NC(=O)C3N2Nc2ccc(Cl)cc2Cl)cc1` (centres undefined), the z-score in [1] is -1.53; in [2] it was -14.4 (active); in [3], -1.43 (inactive); in [5], 1.26 (inactive); in [6], -0.633 (inactive); in experiment [7] it was -0.48 (inactive). Also, the z-score in experiment [8] is -0.413 (inactive); in experiment [9] it was -1.35; in [13], 0.684; in experiment [14] it was -5.63 (inactive); in experiment [15] it was 0.731 (inactive); in experiment [16] it was 0.688 (inactive). In addition, the composite z-score in experiment [4] is -0.173 (inactive); in experiment [10], 0.0856; in experiment [11], 1.42 (inactive); in [12], 0.0653.

For `CN(C)C(=O)[C@]1(Cc2ccccc2)N=C(c2ccc(OCCCO)cc2)O[C@@H]1c1ccccc1CN=[N+]=[N-]`, the z-score is 0.432 in experiment [1]; -1.3 (inactive) in experiment [2]; -0.0662 (inactive) in [3]; -0.248 (inactive) in experiment [5]; 0.22 (inactive) in experiment [6]; -0.348 (inactive) in experiment [7]. Further, the z-score was 0.686 (inactive) in experiment [8]; 0.431 in experiment [9]; -2.6 in experiment [13]; -4.47 (inactive) in experiment [14]; 0.0164 (inactive) in [15]; 0.304 (inactive) in [16]. The composite z-score is -0.979 (inactive) in [4], 0.0651 in [10], 0.245 (inactive) in experiment [11] and 0.764 in [12].
